Compound activity from PubChem BioAssay.
Hits are enriched below; roughly 2.8% of the tested compounds scored in any of these assays.
POLB inh: inhibitors of human DNA polymerase beta. hit rate 1.3% among 340,000. Pol beta primer extension/strand displacement, fluorescence kinetic. P06746. Potency, µM (doses to about 114 µM), inactives show at the top dose activity change, negative = inhibition, actives largely listed as inhibitors; also: potency is read from the fitted curve at half-maximal effect; % is scaled to controls: 0 for no effect and ±100 for the full control effect
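Kinetic readout of DNA synthesis with strand displacement by Pol beta. Compound and 10 nM enzyme sit 15 min at room temperature; 50 nM substrate starts the reaction, read immediately and at 10 min.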
PI5P4K alpha inh: PI5P4K alpha (human) kinase inhibition | hit rate 1.2% among 330,000 | PI5P4Kalpha enzyme, ADP-Glo luminescence, 60 min; active compounds read low | AID 652105 | max response, %; active = max response of -50% or lower; inconclusive = between -30% and -50%; inactive = -30% or higher; also: value at the top dose of about 77 µM; % is scaled to controls: 0 for no effect and ±100 for the full control effect
Target sequence (P48426 whole entry, looked up): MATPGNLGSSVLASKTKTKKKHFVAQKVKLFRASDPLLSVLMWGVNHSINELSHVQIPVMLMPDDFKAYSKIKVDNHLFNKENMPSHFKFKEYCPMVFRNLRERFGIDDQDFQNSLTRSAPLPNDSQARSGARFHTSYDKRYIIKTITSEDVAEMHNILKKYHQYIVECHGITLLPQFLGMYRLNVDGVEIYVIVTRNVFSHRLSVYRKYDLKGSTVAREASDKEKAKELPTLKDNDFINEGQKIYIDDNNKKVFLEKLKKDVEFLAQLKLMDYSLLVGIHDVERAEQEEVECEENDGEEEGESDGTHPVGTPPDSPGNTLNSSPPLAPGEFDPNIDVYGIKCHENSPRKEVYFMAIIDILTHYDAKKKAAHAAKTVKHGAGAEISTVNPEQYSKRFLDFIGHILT
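Controls without substrate or without enzyme flank wells where PI5P4Kalpha converts substrate using 5 microM ATP (final). Incubation lasts 60 minutes at room temperature; ADP formed is read by ADP-Glo luminescence.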
POLK inh: DNA polymerase kappa (human) inhibition | Q9UBT6 | hit rate 0.53% among 400,000 | purified Pol kappa, fluorescent DNA synthesis assay, 10 min | Potency, µM (highest dose often 107 µM), inactives show top-dose activity, negative = inhibition, most hits filed as inhibitors; also: potency is read from the fitted curve at half-maximal effect; % is scaled to controls: 0 for no effect and ±100 for the full control effect
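Here, compound and 10 nM enzyme are combined for 15 min at room temperature; adding 50 nM substrate (final) starts DNA synthesis, tracked by fluorescence at 0 and 10 min against buffer-only wells.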
WRN inhibitor: WRN helicase (human) inhibition; Q14191; WRN helicase unwinding, fluorescent forked duplex, kinetic; hit rate 0.46% among 360,000; Potency, µM (doses to about 114 µM), without a hit: at the highest dose activity change, negative = inhibition, actives largely listed as inhibitors; also: potency is read from the fitted curve at half-maximal effect; % is scaled to controls: 0 for no effect and ±100 for the full control effect; nearly all actives have a fitted effect of over 55% in size
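Enzyme (20 nM final) and test compound sit together 15 min at room temperature before substrate addition. Substrate is a single-forked duplex oligonucleotide (100 nM) labelled with fluorophore and quencher, with 2 mM ATP; helicase unwinding raises red fluorescence, read kinetically.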
POLI inh: inhibitors of human DNA polymerase iota. Q9UNA4. hit rate 1% among 390,000. Potency, µM (titrated, usually from 115 µM), for inactives: at the top dose activity, negative = inhibition, most hits filed as inhibitors. Pol iota fluorescent replication assay, 10 min; also: potency is read from the fitted curve at half-maximal effect
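Pol iota at 10 nM preincubated 15 min with compounds at room temperature; reaction started with fluorescent substrate, 50 nM final. Fluorescence read kinetically at 0 and 10 min; buffer-only wells as negative control.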
Pol eta inh: inhibitors of human DNA polymerase eta; Q9Y253; recombinant Pol eta, fluorescent DNA replication assay; Potency, µM (highest dose often 114 µM), for the others: top-dose activity change, negative = inhibition, most hits filed as inhibitors; hit rate 1.2% among 390,000; also: potency is read from the fitted curve at half-maximal effect; % is scaled to controls: 0 for no effect and ±100 for the full control effect
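Fluorescent replication assay: 50 nM final substrate added after a 15 min room-temperature compound preincubation with 10 nM enzyme. Signal taken at 0 min and again at 10 min.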
* marks the source's active call; other numbers are inactive results; ! = not active in a repeat; [ ] = remark or other dose. Unless noted, calls follow the shape of the dose curve; as a rule, active = well fitted curve in the direction sought with a large enough effect; inconclusive = small, poorly fitted or top-dose-only effect, or another doubt; inactive = no such curve, though single readings can be large; an effect the other way counts as inactive or inconclusive.

`CN(C)C(CNC(=O)CCOc1ccccc1)c1ccco1` (stereo unspecified) gave POLB inh inconclusive, PI5P4K alpha inh -2, POLK inh 79µM*, WRN inhibitor -18%, POLI inh 32µM* and Pol eta inh inconclusive.
`CN(C)c1ccc(/C=C/c2sc3ccccc3[n+]2Cc2ccccc2)cc1` gave POLK inh inconclusive and POLI inh 79µM*.
Screening Cc1ccc(S(=O)(=O)CCC(=O)c2cccc([N+](=O)[O-])c2)cc1 returned POLB inh 8%, PI5P4K alpha inh inconclusive, POLK inh -12%, WRN inhibitor 14µM*, POLI inh 84% and Pol eta inh -4%.
For CC1(C)CC(=O)C(C(C2=C(O)CC(C)(C)CC2=O)c2ccc(Br)s2)C(=O)C1 (stereo unspecified) the results were POLB inh -1%, PI5P4K alpha inh -80*, POLK inh -3%, WRN inhibitor 22µM*, POLI inh inconclusive and Pol eta inh -3%.
Screening O=C(C[n+]1ccc(CCSc2ccc(F)cc2)cc1)c1ccccc1 returned POLB inh 19%, PI5P4K alpha inh -53*, POLK inh -30%, WRN inhibitor 40µM*, POLI inh 50% and Pol eta inh 17%.
Cc1ccc(NC(=O)C(C)SCc2nc3sc(C)c(C)c3c(=O)[nH]2)nc1 (stereo unspecified) was read as PI5P4K alpha inh -7, POLK inh -6%, WRN inhibitor -8%, POLI inh inconclusive and Pol eta inh inconclusive.
`O=C(N/N=C/c1cccnc1)c1cccc(NC(=O)c2ccc(Cl)cc2)c1` gave POLB inh 40µM*, PI5P4K alpha inh 3, POLK inh -20%, WRN inhibitor inconclusive, POLI inh inconclusive and Pol eta inh inconclusive.
O=C(O)c1cccc(S(=O)(=O)Nc2cc(Cl)ccc2Cl)c1 was read as POLB inh -25%, PI5P4K alpha inh -6, POLK inh 1%, WRN inhibitor -6%, POLI inh 6% and Pol eta inh 0%.
Screening O=C(N/N=C/c1cc(Br)c(Br)o1)c1cccnc1 returned POLB inh 32µM*, PI5P4K alpha inh inconclusive, POLK inh inconclusive, WRN inhibitor inconclusive, POLI inh inconclusive and Pol eta inh 11µM*.
`O=S(=O)(c1ccc(F)cc1)N1CCN(c2nc(-c3cccs3)nc3ccccc23)CC1` gave POLK inh -7% and POLI inh inconclusive.
Screening CN=C1SC(CC(=O)NCCc2ccc(OC)c(OC)c2)C(=O)N1C (stereo unspecified) returned POLB inh 1%, PI5P4K alpha inh -3, POLK inh inconclusive, WRN inhibitor 3%, POLI inh inconclusive and Pol eta inh 56µM*!.
CCCC(O)c1nc2ccccc2n1CCCCOc1ccc(OC)cc1 (stereo unspecified) was read as POLB inh -11%, POLK inh -1%, POLI inh 12% and Pol eta inh -5%.
Screening O=C(Nc1ccccc1)Nc1ccc(NC(=O)c2ccccc2O)cc1 returned POLB inh 32µM*, PI5P4K alpha inh 0, POLK inh -10%, WRN inhibitor -1%[57.1 µM], POLI inh -27% and Pol eta inh 3%.
Screening COCCNc1nc(NCc2cc(-c3ccc(OC)cc3)no2)c2sccc2n1 returned PI5P4K alpha inh -2 and WRN inhibitor -7%.
Screening Cn1cc(CNC(=O)c2cc(-c3ccccc3)nc3ccc(Br)cc23)cn1 returned POLB inh 6%, PI5P4K alpha inh -3, POLK inh -5%, WRN inhibitor 4%, POLI inh 111% and Pol eta inh -20%.
Screening O=C(c1cnc(N2CCCCC2)c2ccccc12)N1CCN(c2ccc(Cl)cc2)CC1 returned POLB inh 12%, POLK inh -8%[60.1 µM], POLI inh 30% and Pol eta inh -19%.
Screening S=c1[nH]nc(-c2ccc(Cl)cc2)n1/N=C/c1ccco1 returned POLB inh -1%, PI5P4K alpha inh -6, POLK inh -11%, WRN inhibitor -9%, POLI inh 8% and Pol eta inh 7%.
